Experimental data: the supplement of paper PMC12669032
A number with no mark means an inactive call.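 Rule for the calls: active = AUC reduced over 20% with Padj below 0.05 in at least 2 of 3 replicates; inactive = otherwise.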

Columns and labels:
Assay in all cases: growth AUC relative to DMSO control (median of replicates) (fraction); higher = more growth (less inhibition), active = hit call of the paper
Conditions in all cases: 20 µM; 24 h
Akkermansia muciniphila = test system: Akkermansia muciniphila
Summary of the method: (§1)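 Hourly OD600 readings over 24 h tracked anaerobic gut bacterial monocultures grown at 37 °C in mGAM from OD600 0.05 with 20 µM compound (1% DMSO). After the minimum OD was set to 0, area under the growth curve was normalised to the plate median of solvent-only wells, or to row and column medians on the industrial chemical plate. Values are medians of three biological replicates grown on separate days.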

Bacteroides caccae = test system: Bacteroides caccae
Summary of the method: as §1

Bacteroides clarus = test system: Bacteroides clarus
Summary of the method: as §1

Bacteroides dorei = test system: Bacteroides dorei
Summary of the method: as §1

Bacteroides stercoris = test system: Bacteroides stercoris
Summary of the method: as §1

[1] = test system: Bacteroides thetaiotaomicron
Summary of the method: as §1

Bacteroides uniformis = test system: Bacteroides uniformis
Summary of the method: as §1

[2] = test system: Bifidobacterium longum subsp. longum
Summary of the method: as §1

Clostridium difficile = test system: Clostridium difficile
Summary of the method: as §1

Collinsella aerofaciens = test system: Collinsella aerofaciens
Summary of the method: as §1

Coprococcus comes = test system: Coprococcus comes
Summary of the method: as §1

Escherichia coli ED1a = test system: Escherichia coli ED1a
Summary of the method: as §1

Escherichia coli IAI1 = test system: Escherichia coli IAI1
Summary of the method: as §1

Eubacterium rectale = test system: Eubacterium rectale
Summary of the method: as §1

[3] = test system: Fusobacterium nucleatum subsp. animalis
Summary of the method: as §1

Lactobacillus gasseri = test system: Lactobacillus gasseri
Summary of the method: as §1

Lactobacillus paracasei = test system: Lactobacillus paracasei
Summary of the method: as §1

Odoribacter splanchnicus = test system: Odoribacter splanchnicus
Summary of the method: as §1

[4] = test system: Parabacteroides distasonis
Summary of the method: as §1

Parabacteroides merdae = test system: Parabacteroides merdae
Summary of the method: as §1

SMILES	growth AUC (Akkermansia muciniphila)	growth AUC (Bacteroides caccae)	growth AUC (Bacteroides clarus)	growth AUC (Bacteroides dorei)	growth AUC (Bacteroides stercoris)	growth AUC [1]	growth AUC (Bacteroides uniformis)	growth AUC [2]	growth AUC (Clostridium difficile)	growth AUC (Collinsella aerofaciens)	growth AUC (Coprococcus comes)	growth AUC (Escherichia coli ED1a)	growth AUC (Escherichia coli IAI1)	growth AUC (Eubacterium rectale)	growth AUC [3]	growth AUC (Lactobacillus gasseri)	growth AUC (Lactobacillus paracasei)	growth AUC (Odoribacter splanchnicus)	growth AUC [4]	growth AUC (Parabacteroides merdae)
NC1=C(Cl)C(=O)c2ccccc2C1=O	0.886	1.12	0.716 (active)	0.965	0.83	0.906	0.88	0.887	0.938	1.01	1	0.896	0.804	1.19	1.25	0.863	0.995	0.876	0.528 (active)	0.88
C#CC(C)N(C)C(=O)Nc1ccc(Cl)cc1 (stereo not given)	0.974	0.995	0.985	0.978	1.1	1	0.99	0.966	0.946	1	1.05	1.04	0.988	1	1.03	1.07	1.02	0.994	0.95	1.01
Oc1cccc2ccccc12	1	1.04	1	0.987	0.943	0.993	0.976	0.999	0.98	0.959	0.96	0.994	0.982	0.957	0.988	0.976	1.02	0.975	0.983	0.997
O=c1cccc2n1CCn1c-2cccc1=O	1.11	1.03	0.986	0.918	1	0.995	1.02	0.969	0.993	0.98	1.01	0.992	0.968	0.956	0.971	0.982	1.02	0.982	1.04	1.01
CCCN(CCC)C(=O)SCC	0.884	1.02	0.97	1.01	0.942	0.998	0.959	0.97	1.03	0.992	0.969	0.967	1.01	0.944	0.893	1.03	1.02	1	1.03	0.984
CC(Oc1ccc(Cl)cc1Cl)C(=O)NC(C)(C#N)C(C)C (stereo not given)	1.27	0.944	1	0.999	0.99	0.964	0.92	1.02	0.935	0.977	1.02	0.989	1.01	1.13	0.972	0.803	0.997	0.838	0.65 (active)	0.981
CC(=O)Oc1c(Cl)c(Cl)c(Cl)c(Cl)c1Cl	0.861	0.559 (active)	0.585 (active)	0.66 (active)	0.448 (active)	0.565 (active)	0.52 (active)	0.942	0.784 (active)	0.937	0.953	0.936	0.808	0.942	0.782	0.871	1.05	0.548 (active)	0.542 (active)	0.558 (active)
CCOC(=O)C1=NOC(c2ccccc2)(c2ccccc2)C1	0.86	1.03	0.971	0.995	0.979	0.926	0.932	0.966	0.974	0.993	0.974	0.974	0.997	0.932	0.956	0.99	1.06	0.944	1.14	0.948
CP(=O)(O)CCC(=O)O	0.928	0.975	0.956	1.01	1.01	1.03	0.967	1.03	1.04	1	0.993	0.973	0.999	0.804	0.999	1.14	0.999	1.04	0.974	0.993
COC(=O)c1c(Cl)c(Cl)c(C(=O)OC)c(Cl)c1Cl	0.846	1.04	0.985	1.02	0.88	1.02	0.994	0.953	1.07	0.986	1.05	0.979	0.995	1.16	0.963	0.974	0.982	1.1	0.979	1.01
N#Cc1cc(Cl)c(O)c(Cl)c1	1.12	1	1	0.982	0.935	0.994	0.947	1.03	0.997	1	1.02	0.926	0.9	0.972	1.03	1.17	1.03	0.998	0.956	0.93
CC(C)c1cccc2c(=O)c3ccccc3sc12	1.1	0.922	1.03	0.913	1.21	0.963	0.995	1.06	0.895	0.95	0.979	1.03	1.04	1	1.19	0.968	1.05	1.05	0.952	0.885
O=S(=O)(Oc1ccc(Cl)cc1Cl)c1ccccc1	0.953	0.956	1	0.939	0.967	1.01	0.996	1.1	1.01	0.98	1.03	0.98	0.986	1.02	0.938	1.03	1.14	1.09	0.972	1.02
CCOC(=O)CSc1nc(C(C)(C)C)nn1C(=O)N(C)C	1.03	0.951	0.96	0.94	0.815	0.978	0.989	0.96	1.01	0.931	0.985	0.961	0.947	1.05	0.918	0.91	0.956	0.948	0.896	0.947
CCN(CC)C(=O)SCc1ccccc1Cl	0.931	1.02	0.985	1	1.01	0.983	0.957	0.965	0.996	1.01	1.01	1.04	1	0.939	0.964	1.1	0.994	1.12	0.92	0.95
CCOC(=O)[C@@H](C)Oc1ccc(Oc2cnc3cc(Cl)ccc3n2)cc1	0.987	0.9	0.965	0.967	0.996	0.998	0.947	1.01	1.01	1.01	0.983	0.997	1.01	1.01	0.992	1.03	0.917	0.984	1.02	0.99
